From PubChem BioAssay AID449762 (Southern Research Specialized Biocontainment Screening …, 2010)
About 1,900 (0.58%) of roughly 330,000 compounds were called active. Not shown: some 4% with an inconclusive outcome. A selection follows. Entries with a potency or affinity are not part of this list. Values without a mark were called inactive. Rule as the data show it: inconclusive = inhibition above about 70% without an active follow-up result; inactive = below that.

Test: M. tuberculosis growth inhibition, HTS (AID 449762);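 also: bacterial growth assessed after seven days of incubation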
Conditions: M. tuberculosis H37Rv growth inhibition, 7H9 media; at 25 µM; stronger effect = higher value

| Structure (SMILES) | inhibition [%] |
| --- | --- |
| COCCn1c(O)c(/C=N/NC(=O)CSC(=S)N2CCCC2)c(=O)[nH]c1=S | -6.24 |
| CCOc1ccccc1NC(=O)C1CCCN(c2c(CC)c(C)nc3ncnn23)C1 (stereo not drawn) | 3.2 |
| CCN(c1cccc(C)c1)S(=O)(=O)c1nnc(NC(=O)c2ccco2)s1 | -5.15 |
| CC(C)Cn1c2c(c(O)c(C(=O)Nc3nccs3)c1=O)CCCC2 | 8.72 |
| Cc1csc(NC(=O)c2c(O)c3c(n(CC(C)C)c2=O)CCCC3)n1 | 65.9 |
| CC(=C1C(=O)c2ccccc2C1=O)N1CCN(c2ccc(F)cc2)CC1 | -0.18 |
| O=C(O)c1ccccc1SSc1ccccc1C(=O)O | -0.04 |
| CCC(Sc1ccccc1C(=O)O)C(=O)O (stereo not drawn) | 5.4 |
| COc1ccc(CN2CCN(Cc3cccc(Oc4ccccc4)c3)CC2)c(OC)c1OC | 22.7 |
| Cn1c(C(=O)N2CCCC(C(=O)NCCCSC3CCCCC3)C2)cc2sccc21 (stereo not drawn) | 67.2 |
| Cc1cc(C)n2nc(N)c(N=Nc3ccc(Cl)cc3)c2n1 | 5.04 |
| Cc1cc(C)n2nc(N)c(N=Nc3ccc4c(c3)OCO4)c2n1 | 1.48 |
| CC(C)CNC(=S)N(CCN(C)C)Cc1cc2cc3c(cc2[nH]c1=O)OCCO3 | -7.36 |
| COc1ccc(OC)c(NC(=O)CSc2nncc(=O)n2N)c1 | -3.14 |
| CC(=O)N1CC(C)Sc2ccc(S(=O)(=O)NC3CCCCC3)cc21 (stereo not drawn) | 0.78 |
| NC(=O)NCC(=O)N1CCC(C(O)(c2ccccc2)c2ccccc2)CC1 | -4.38 |
| COc1ccc(Cc2nnc(SCC(=O)N3CCc4ccccc4C3)o2)cc1 | -4.27 |
| COc1ccc(-c2nnc(SCC(=O)N3CCCC3)o2)cc1 | -2.88 |
| Cc1cccc(C)c1OCCOC(=O)c1cccc(S(=O)(=O)N2CCOCC2)c1 | -2.97 |

| Structure (SMILES) | inhibition [%] |
| --- | --- |
| Cc1cccc(C(=O)OCC(=O)N2CCCCCC2)c1O | 20.7 |
| COc1cccc(C(=O)OCC(=O)N2CCc3ccccc3C2)c1OC | -0.41 |
| COc1ccccc1N1CCN(S(=O)(=O)c2ccc(Br)s2)CC1 | -5.24 |
| Cc1c(Cl)cccc1NC(=O)Nc1cc(C(C)(C)C)nn1C | 2.96 |
| Cn1nc(C(C)(C)C)cc1NC(=O)Nc1ccc(Cl)cc1 | 6.33 |
| CC(C)c1ccc(OCC(O)CNC(C)c2ccccc2)cc1 (stereo not drawn) | 15.1 |
| COc1ccc(OCC(O)CNC(C)c2ccccc2)cc1 (stereo not drawn) | -6.83 |
| C[C@H](NC(=O)C1CC(=O)N(c2ccc3c(c2)OCCO3)C1)C(=O)NCc1ccco1 (stereo partly drawn) | 0.57 |
| COc1ccc(-n2nc3c(N4CCC(C(=O)NCc5ccccc5C)CC4)nnc(C)c3c2C)cc1 | 8.33 |
| Cc1ccc(-n2nc3c(N4CCC(C(=O)NCCc5ccccc5C)CC4)nnc(C)c3c2C)cc1 | 5.89 |
| COC(CNC(=O)CNC(=S)N(CCCN1CCOCC1)Cc1cccs1)OC | 12.5 |
| Cc1nc(Nc2ccc(Br)cc2Br)c([N+](=O)[O-])c(=O)[nH]1 | 0.85 |
| CCc1cc2c(Sc3nc4ccccc4s3)ncnc2s1 | 11.1 |
| Cc1sc2ncnc(Sc3nc4ccccc4s3)c2c1C | -4.93 |
| Cc1nc(-c2ccc(S(=O)(=O)Oc3ccccc3Cl)s2)cs1 | 4.35 |
| O=C(COc1ccc(S(=O)(=O)N2CCOCC2)cc1)N1CCCCCC1 | -3.92 |
| COc1ccccc1-c1cc(C(=O)N2CCN(c3ccccc3)CC2)no1 | -4.77 |
| COc1ccc(NS(=O)(=O)c2ccc(C)c(C(=O)NNC(=O)c3ccccc3O)c2)cc1 | 5.14 |
| CC(C)(C)c1ccc(C(=O)N2CCN(Cc3ccccc3)CC2)cc1 | 4.6 |
